Sampled rows, rich in hits. Any-hit rate of the full collection: about 2.8%.
Mito fusion act: blocks mitochondrial division or promotes mitochondrial fusion | S. cerevisiae fusion-defective mutant growth rescue, CellTiterGlo 48 h | Potency, µM (highest dose often 46.1 µM), for inactives: at the top dose growth rescue (activation), hits mostly activators | 320,000 tested, 0.23% active; note: % of control where 0% means no effect; nearly all actives have a fitted effect of over 45% in size
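S. cerevisiae fusion-defective temperature-sensitive mutants (e.g. fzo1-1, mgm1-5) grown 48 h at 37C in YPEG (ethanol/glycerol non-fermentable) medium with 23 nl compound per well; growth rescue read as CellTiterGlo luminescence.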
HEK293 tox: cytotoxicity in counter-screen for GLP-1R inverse agonists; HEK293 cAMP-luciferase reporter cells, luminescence, 24 h; Potency, µM (highest dose often 38.3 µM), for inactives: at the highest dose activity change, negative = inhibition, most hits filed as inhibitors; 410,000 tested, 0.13% active; AID 624418;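 note: loss of luciferase light is scored as toxicity; % is set by controls: 0 for no effect and ±100 for the full control effect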
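Compound-treated cells are incubated 24 hr at 37 deg C under 5% CO2 after a 12 hour attachment period, then luciferase detection reagent is added and luminescence is measured following 12 min at room temperature; lowered signal indicates toxicity.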
GLP-1R inv ag: GLP-1 receptor (human) inverse agonism; AID 624417; HEK293 GLP-1R CRE-luciferase, luminescence, 24 h; GLP-1R form is constitutively active; Potency, µM (doses to about 38.3 µM), for the others: at the highest dose activity change, negative = inhibition, most hits filed as inhibitors; P43220; 410,000 tested, 1.6% active; note: % is set by controls: 0 for no effect and ±100 for the full control effect; nearly all actives have a fitted effect of over 55% in size
Target sequence (P43220 whole entry, looked up): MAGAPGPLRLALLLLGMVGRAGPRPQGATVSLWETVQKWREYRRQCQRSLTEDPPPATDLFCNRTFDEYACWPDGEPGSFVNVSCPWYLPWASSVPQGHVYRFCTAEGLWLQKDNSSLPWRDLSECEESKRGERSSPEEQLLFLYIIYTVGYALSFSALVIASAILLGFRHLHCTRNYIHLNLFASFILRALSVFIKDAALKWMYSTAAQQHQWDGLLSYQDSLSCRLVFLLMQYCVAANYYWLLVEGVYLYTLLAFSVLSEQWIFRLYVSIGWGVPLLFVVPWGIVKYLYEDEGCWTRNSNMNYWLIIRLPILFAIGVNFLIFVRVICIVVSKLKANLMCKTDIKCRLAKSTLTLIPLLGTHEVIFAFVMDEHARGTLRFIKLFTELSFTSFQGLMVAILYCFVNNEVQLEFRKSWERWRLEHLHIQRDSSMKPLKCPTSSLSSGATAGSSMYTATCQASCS
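Assay principle: reduced luminescence from a cAMP-responsive reporter in HEK293 cells co-expressing a constitutively active GLP-1R. Conditions: 24 hr compound incubation, 37 deg C, 5% CO2.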
BRCA1 expr up: BRCA1 expression activation | Potency, µM (doses to about 46.1 µM), for inactives: top-dose activation, hits mostly activators | MCF7-BRCA1-FFLuc reporter, luminescence, 48 h; response scale: scaled: vehicle 0%, 10 µM genistein 100% | 380,000 tested, 1.1% active; note: nearly all actives have a fitted effect of over 80% in size
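Compounds are tested at multiple concentrations on MCF7 BRCA1-luciferase reporter cells seeded at 2000 per well; after 48 h, a single luminescence end-point is taken and curves fitted to the normalized data.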
GLP-1R agonist: GLP-1 receptor (human) agonism | P43220 | HEK293 GLP-1R CRE-luciferase, luminescence, 4-6 h; cells express a hypersensitive GLP-1R form | Potency, µM (doses to about 45.6 µM), without a hit: top-dose activation, most hits filed as activators | 380,000 tested, 0.007% active | AID 624172; note: % of control where 0% means no effect
Starred values were filed as active, the others as inactive; ? = inconclusive; . = not tested or not shown. Calls come from the whole dose curve; as a rule, active = well fitted curve in the direction sought with a large enough effect; inconclusive = small, poorly fitted or top-dose-only effect, or another doubt; inactive = no such curve, though single readings can be large; an effect the other way counts as inactive or inconclusive. Potency is the fitted concentration of half-maximal effect.

SMILES	Mito fusion act	HEK293 tox	GLP-1R inv ag	BRCA1 expr up	GLP-1R agonist
CN(Cc1ccccc1)c1nc(N)c([N+](=O)[O-])c(NCc2ccccc2)n1	11µM*	?	?	-48%	1%
Cc1[nH]n2c(=O)cc(C(C)(C)C)nc2c1-c1ccccc1	2%	?	3.5µM*	-77%	-12%
CCCOc1ccc(NC(=O)CC2C(=O)N(CC)C(=S)N2CCNC(C)=O)cc1 (configuration not stated)	-4%	4%	2%	-22%	2%
CC(C)(C)c1ccc(NC(=S)NCCc2ccccn2)cc1	-5%	?	?	-5%	1%
CCCC(CCC)C(=O)Nc1ccc2c(c1)N(C(=O)CN1CCN(C)CC1)c1ccccc1CC2	-2%	?	7.9µM*	-20%	6%
O=C(Oc1cccc2cccnc12)c1ccc(Br)o1	2%	-26%	-13%	-10%	5%
Cc1[nH]n(-c2ccccc2)c(=O)c1C=NCc1ccco1	3%	.	.	.	.
Clc1ccc(-c2nc(N3CCCCC3)nc3ccccc23)cc1	35µM*	233%	?	-9%	7%
Cc1cc(C)c2nc(N3CCC(C(=O)NCC4CCCO4)CC3)sc2c1 (configuration not stated)	11%	-2%	?	73%	-1%
COc1ccccc1CN1C[C@@H]2C[C@@H](c3ccc(C)cc3)N3CCC[C@@]23C1=O	4%	13%	?	0%	4%
C=C1CCC2C(C)(C)[C@H](O)CC[C@@]2(C)[C@@H]1COc1cc(=O)oc2ccccc12 (some centres not stated)	14µM*	-21%	?	-39%	-1%
CC(C)OCC(O)CN1CCC(Cc2ccccc2)CC1 (configuration not stated)	1%	0%	-4%	0%	-4%
CC1=NN(C(=O)c2cccnc2)C(O)(C(F)(F)F)C1 (configuration not stated)	8%	?	?	-16%	4%
CN(C)c1ccc(/C=N\NC(=O)c2csnn2)cc1	0%	21%	?	9%	-44%
COc1ccc(-c2nnc(SCc3ccccc3F)o2)cc1	21%	0%	?	?	0%
C=C1CCN([C@@H](CC(C)C)C(=O)NCc2ccc(Cl)c(Cl)c2)S(=O)(=O)c2ccccc21	.	3%	11µM*	-21%	-2%
Cc1cc2ncn(/N=C/c3cc(Br)ccc3O)c2cc1C	2%	.	.	.	.
Cc1ccc(OCCN2CCOCC2)cc1C	-1%	13%	7%	93%	1%
Cc1ccc(C(=O)CN(C(=O)c2ccc(Cl)c(Cl)c2)N2C(=O)C3C4C=CC(C4)C3C2=O)cc1 (configuration not stated)	?	5%	0%	-26%	-7%
NC(=S)N/N=C\c1ccccc1OCc1ccccc1	16%	?	5.6µM*	-42%	-2%
NC1=NC(c2cn[nH]c2-c2ccc(F)cc2)n2c(nc3ccccc32)N1 (configuration not stated)	5%	.	.	.	.
O=C(Nc1ccccc1F)n1ncc2cc(Cl)ccc21	5.6µM*	2%	11%	?	3%
NC(=S)N/N=C/c1ccccc1OC(=O)/C=C/c1ccccc1	-6%	-10%	2.5µM*	-16%	14%
NC(=S)NN=C1c2ccccc2-c2c(F)c(F)c(F)c(F)c21	.	11µM*	?	-66%	-3%
Cc1ccn2c(NC3CCCC3)c(-c3ccncc3)nc2c1	1%	6%	?	-2%	17%
SMILES	Mito fusion act	HEK293 tox	GLP-1R inv ag	BRCA1 expr up	GLP-1R agonist
C[C@]12CCC3C(CC=C4C[C@@H](O)CC[C@@]43C)C1CCC2[C@]1(C)CCC(=O)O1 (some centres not stated)	9%	10%	19%	-8%	0%
CCN(CC)CCCNC(=O)CCC(=O)Nc1ccc2nc(N3CCCCC3)cc(C)c2c1	-8%	-13%	?	11µM*	20%
O=c1cc(-c2ccccc2)oc2ccc(O)cc12	6%	-6%	85%	2.8µM*	17%
CSc1ncc(CN2CCCC(C(=O)Nc3ccc(-c4ccco4)cc3)C2)cn1 (configuration not stated)	-1%	12%	?	17%	24%
CC1CC(=O)NN=C1c1ccc(N)c([N+](=O)[O-])c1 (configuration not stated)	4%	-6%	130%	10%	-4%
CCc1c(C)nc2cc(-c3ccc(OC)cc3)[nH]n2c1=O	-1%	-25%	-10%	8.9µM*	5%
O=C(NC1CCCC1)c1cc2cc(Br)ccc2o1	1%	-11%	?	3.2µM*	0%
c1ccc(Cc2nc(-c3ccccn3)no2)cc1	-2%	6%	-11%	5µM*	-5%
Cc1cccc(NC(=O)c2cc(-c3cc(C)ccc3O)n[nH]2)c1	0%	3%	19%	1.6µM*	2%
COc1ccc(OC)c(CNC(=O)c2cccc(NC(=O)N3CCSc4ncccc43)c2)c1	.	-13%	3%	.	.
O=C(CN1c2ccccc2Sc2ccccc21)N/N=C/c1ccc(Cl)cc1	10%	-22%	3.2µM*	-21%	3%
CCc1ccc(NC(=O)N2CCN(c3ccc(F)cc3)CC2)cc1	-3%	-19%	?	12%	0%
CC(C)(C)c1cc(Cl)ccc1OCCOCCN1CCCC1	-19%	?	?	-31%	4%
COc1cc(/C=N/NC(=O)c2ccccn2)ccc1OC(=O)c1ccccc1Br	-9%	11µM*	?	33%	-30%
Cc1ccc2cc3cc(C(=O)N4CC(C)CC(C)C4)oc3nc2c1 (configuration not stated)	16%	-10%	7.9µM*	82%	21%
Cc1ccc(NC(=O)c2ccc3snnc3c2)cc1	0%	2%	-15%	55%	18%
CC(CCc1ccccc1)NC(=O)CNC(=S)N(Cc1cccs1)C1CCCC1 (configuration not stated)	14%	-3%	5µM*	-68%	11%
O=C(c1cc(-c2cccc(Cl)c2)on1)N1CCCCCC1	17%	2%	?	13µM*	17%
O=C(CC1SC(=Nc2ccc(OC(F)F)cc2)N(CCN2CCOCC2)C1=O)Nc1ccccc1 (configuration not stated)	-1%	-9%	10µM*	0%	8%
COc1cc2c(cc1NC(=O)CSc1ccc(C)cc1)oc1ccccc12	1%	21%	0%	0%	1%
O=C(Nc1ccc(NC(=O)c2ccco2)cc1)c1cnccn1	1%	-14%	23%	13µM*	-1%
CCCC1OC(c2cc3c(cc2Cl)OCO3)OCC1CC (configuration not stated)	.	-17%	11µM*	-64%	5%
CCOP(=O)(OCC)/C(=C/N1CCCCC1)NC(=O)c1ccccc1	2%	-23%	-3%	13%	-2%
CCCCN1C(=O)NC(c2cccc([N+](=O)[O-])c2)C(C(=O)OCC)=C1C (configuration not stated)	.	3%	-10%	-8%	-2%
Cc1ccnc(SCC(=O)N2CCc3ccccc32)n1	7%	0%	4%	10µM*	4%
CC(=O)/C=C/n1c(=S)oc2ccccc21	0%	11µM*	?	-79%	-2%
